Laboratory results from ChEMBL document CHEMBL1961873, “Compounds: GSK PKIS; Assays: Nanosyn kinase panel” (2012).

Columns and labels:
[1] = target: Mitogen-activated protein kinase kinase kinase kinase 4 (Homo sapiens) (UniProt O95819); conditions: at 1 µM;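 also: reported figure is an averaged inhibition value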
[2] = target: Dual specificity mitogen-activated protein kinase kinase 1 (Homo sapiens) (UniProt Q02750); conditions: at 0.1 µM
[3] = target: Dual specificity mitogen-activated protein kinase kinase 1 (Homo sapiens) (UniProt Q02750); conditions: at 1 µM
[4] = target: Misshapen-like kinase 1 (Homo sapiens) (UniProt Q8N4C8); conditions: at 0.1 µM
[5] = target: Misshapen-like kinase 1 (Homo sapiens) (UniProt Q8N4C8); conditions: at 1 µM
[6] = target: T1, Serine/threonine-protein kinase 4 (Homo sapiens) (UniProt Q13043); conditions: at 0.1 µM
T1 sequence (whole entry): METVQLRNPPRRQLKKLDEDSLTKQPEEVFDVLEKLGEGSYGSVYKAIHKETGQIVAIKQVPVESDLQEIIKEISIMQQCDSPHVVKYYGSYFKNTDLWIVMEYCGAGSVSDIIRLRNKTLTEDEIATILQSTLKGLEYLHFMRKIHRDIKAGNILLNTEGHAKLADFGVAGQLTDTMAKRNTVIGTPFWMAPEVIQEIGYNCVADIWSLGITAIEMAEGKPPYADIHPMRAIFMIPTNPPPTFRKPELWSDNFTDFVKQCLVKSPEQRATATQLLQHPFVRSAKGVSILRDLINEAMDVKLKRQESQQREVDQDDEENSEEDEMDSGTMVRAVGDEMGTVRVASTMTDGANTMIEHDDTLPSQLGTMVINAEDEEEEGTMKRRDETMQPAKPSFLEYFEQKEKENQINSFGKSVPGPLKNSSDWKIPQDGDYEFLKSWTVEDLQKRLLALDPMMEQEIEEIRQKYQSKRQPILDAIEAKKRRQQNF

[7] = target: T1, Serine/threonine-protein kinase 4 (Homo sapiens); conditions: at 1 µM
[8] = target: T2, Serine/threonine-protein kinase 3 (Homo sapiens) (UniProt Q13188); conditions: at 0.1 µM
T2 sequence (whole entry): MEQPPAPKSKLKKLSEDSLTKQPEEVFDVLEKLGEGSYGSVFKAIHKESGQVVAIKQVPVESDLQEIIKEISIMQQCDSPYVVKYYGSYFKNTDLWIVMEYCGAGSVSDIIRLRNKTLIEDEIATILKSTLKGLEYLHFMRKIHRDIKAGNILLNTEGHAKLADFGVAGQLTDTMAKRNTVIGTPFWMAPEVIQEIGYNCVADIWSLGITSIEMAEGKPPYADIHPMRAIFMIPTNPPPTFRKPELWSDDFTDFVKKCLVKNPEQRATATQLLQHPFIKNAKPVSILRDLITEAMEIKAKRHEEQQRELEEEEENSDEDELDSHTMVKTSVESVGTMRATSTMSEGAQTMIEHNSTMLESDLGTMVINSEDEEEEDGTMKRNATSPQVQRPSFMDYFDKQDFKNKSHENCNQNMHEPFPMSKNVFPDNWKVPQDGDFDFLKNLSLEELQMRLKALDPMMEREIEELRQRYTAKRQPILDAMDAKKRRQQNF

[9] = target: T2, Serine/threonine-protein kinase 3 (Homo sapiens); conditions: at 1 µM
[10] = target: Serine/threonine-protein kinase 26 (Homo sapiens) (UniProt Q9P289); conditions: at 0.1 µM
[11] = target: Serine/threonine-protein kinase 26 (Homo sapiens) (UniProt Q9P289); conditions: at 1 µM
[12] = target: Serine/threonine-protein kinase PAK 1 (Homo sapiens) (UniProt Q13153); conditions: at 0.1 µM
[13] = target: Serine/threonine-protein kinase PAK 1 (Homo sapiens) (UniProt Q13153); conditions: at 1 µM
[14] = target: Serine/threonine-protein kinase PAK 2 (Homo sapiens) (UniProt Q13177); conditions: at 0.1 µM
[15] = target: Serine/threonine-protein kinase PAK 2 (Homo sapiens) (UniProt Q13177); conditions: at 1 µM
[16] = target: Serine/threonine-protein kinase PAK 3 (Homo sapiens) (UniProt O75914); conditions: at 0.1 µM
[17] = target: Serine/threonine-protein kinase PAK 3 (Homo sapiens) (UniProt O75914); conditions: at 1 µM
[18] = target: Serine/threonine-protein kinase PAK 5 (Homo sapiens) (UniProt Q9P286); conditions: at 0.1 µM
[19] = target: Serine/threonine-protein kinase PAK 5 (Homo sapiens) (UniProt Q9P286); conditions: at 1 µM
[20] = target: Serine/threonine-protein kinase PAK 6 (Homo sapiens) (UniProt Q9NQU5); conditions: at 0.1 µM;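 also: mean PAK6 inhibition reported from the GSK PKIS screen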

Chain of Serine/threonine-protein kinase PAK 5 (Homo sapiens) (Q9P286 whole entry, looked up): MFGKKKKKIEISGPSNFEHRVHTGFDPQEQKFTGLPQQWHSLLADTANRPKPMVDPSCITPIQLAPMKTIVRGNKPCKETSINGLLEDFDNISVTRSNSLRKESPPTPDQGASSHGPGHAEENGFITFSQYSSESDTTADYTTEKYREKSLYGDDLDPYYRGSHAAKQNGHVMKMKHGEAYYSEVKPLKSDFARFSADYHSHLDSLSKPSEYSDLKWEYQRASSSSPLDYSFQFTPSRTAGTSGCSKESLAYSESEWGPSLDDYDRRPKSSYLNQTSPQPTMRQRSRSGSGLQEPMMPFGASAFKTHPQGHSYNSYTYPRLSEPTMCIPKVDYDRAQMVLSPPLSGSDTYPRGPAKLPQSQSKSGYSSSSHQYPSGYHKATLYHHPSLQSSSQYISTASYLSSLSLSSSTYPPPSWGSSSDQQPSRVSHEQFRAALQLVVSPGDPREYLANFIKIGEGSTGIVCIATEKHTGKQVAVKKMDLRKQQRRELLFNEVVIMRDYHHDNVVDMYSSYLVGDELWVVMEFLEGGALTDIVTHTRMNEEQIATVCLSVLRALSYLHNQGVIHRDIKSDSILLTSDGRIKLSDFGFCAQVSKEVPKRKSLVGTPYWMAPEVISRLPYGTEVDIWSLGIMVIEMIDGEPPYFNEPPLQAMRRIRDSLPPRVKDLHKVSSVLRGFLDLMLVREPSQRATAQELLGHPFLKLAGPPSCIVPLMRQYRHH
Chain of Serine/threonine-protein kinase 26 (Homo sapiens) (Q9P289 2-416 limits assumed): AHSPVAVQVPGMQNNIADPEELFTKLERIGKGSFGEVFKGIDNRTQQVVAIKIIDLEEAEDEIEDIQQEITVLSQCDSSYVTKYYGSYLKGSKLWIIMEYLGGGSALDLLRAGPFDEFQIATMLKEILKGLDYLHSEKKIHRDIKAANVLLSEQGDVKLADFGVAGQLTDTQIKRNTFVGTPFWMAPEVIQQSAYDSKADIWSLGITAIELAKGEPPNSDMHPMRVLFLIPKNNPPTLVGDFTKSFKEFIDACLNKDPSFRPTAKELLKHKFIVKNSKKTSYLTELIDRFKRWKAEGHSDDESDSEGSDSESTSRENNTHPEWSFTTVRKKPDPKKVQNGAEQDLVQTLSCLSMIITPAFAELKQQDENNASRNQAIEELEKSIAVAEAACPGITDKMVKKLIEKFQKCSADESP
Chain of Misshapen-like kinase 1 (Homo sapiens) (Q8N4C8 whole entry, looked up): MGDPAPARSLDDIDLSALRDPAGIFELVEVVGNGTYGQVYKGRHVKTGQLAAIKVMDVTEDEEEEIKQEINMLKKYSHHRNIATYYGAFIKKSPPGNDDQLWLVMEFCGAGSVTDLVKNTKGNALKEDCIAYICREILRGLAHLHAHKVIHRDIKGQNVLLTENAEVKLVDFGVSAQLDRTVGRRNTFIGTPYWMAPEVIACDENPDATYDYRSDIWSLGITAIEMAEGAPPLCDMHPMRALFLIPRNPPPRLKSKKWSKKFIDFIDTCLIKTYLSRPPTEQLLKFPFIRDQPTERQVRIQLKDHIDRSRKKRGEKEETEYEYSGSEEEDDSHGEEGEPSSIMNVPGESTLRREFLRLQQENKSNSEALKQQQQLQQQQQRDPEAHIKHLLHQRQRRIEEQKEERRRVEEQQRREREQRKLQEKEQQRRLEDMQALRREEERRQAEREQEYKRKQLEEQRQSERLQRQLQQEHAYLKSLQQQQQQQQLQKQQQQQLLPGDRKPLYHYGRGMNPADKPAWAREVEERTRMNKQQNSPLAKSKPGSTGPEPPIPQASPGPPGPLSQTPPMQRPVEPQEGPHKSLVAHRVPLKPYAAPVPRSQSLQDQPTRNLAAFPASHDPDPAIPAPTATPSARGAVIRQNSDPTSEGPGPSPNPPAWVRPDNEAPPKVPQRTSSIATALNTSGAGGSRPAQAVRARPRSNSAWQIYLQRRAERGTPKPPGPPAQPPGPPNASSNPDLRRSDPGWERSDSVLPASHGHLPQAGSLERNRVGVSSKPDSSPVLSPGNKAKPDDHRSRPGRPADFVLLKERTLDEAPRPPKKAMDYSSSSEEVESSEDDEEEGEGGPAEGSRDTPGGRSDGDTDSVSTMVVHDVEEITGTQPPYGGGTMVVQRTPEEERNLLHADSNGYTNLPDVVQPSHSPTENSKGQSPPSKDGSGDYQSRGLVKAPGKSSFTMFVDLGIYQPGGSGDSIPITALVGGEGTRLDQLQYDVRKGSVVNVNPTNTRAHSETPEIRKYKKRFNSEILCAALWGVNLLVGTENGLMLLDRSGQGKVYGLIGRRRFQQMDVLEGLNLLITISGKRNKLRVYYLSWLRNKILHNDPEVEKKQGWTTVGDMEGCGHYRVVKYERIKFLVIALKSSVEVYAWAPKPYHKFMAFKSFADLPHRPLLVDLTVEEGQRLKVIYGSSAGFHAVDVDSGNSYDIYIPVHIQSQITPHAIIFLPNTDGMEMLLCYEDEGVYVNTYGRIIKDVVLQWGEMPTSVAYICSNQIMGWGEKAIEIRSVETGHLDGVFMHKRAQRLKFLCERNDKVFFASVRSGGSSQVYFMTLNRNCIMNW
Chain of Serine/threonine-protein kinase PAK 3 (Homo sapiens) (O75914 whole entry, looked up): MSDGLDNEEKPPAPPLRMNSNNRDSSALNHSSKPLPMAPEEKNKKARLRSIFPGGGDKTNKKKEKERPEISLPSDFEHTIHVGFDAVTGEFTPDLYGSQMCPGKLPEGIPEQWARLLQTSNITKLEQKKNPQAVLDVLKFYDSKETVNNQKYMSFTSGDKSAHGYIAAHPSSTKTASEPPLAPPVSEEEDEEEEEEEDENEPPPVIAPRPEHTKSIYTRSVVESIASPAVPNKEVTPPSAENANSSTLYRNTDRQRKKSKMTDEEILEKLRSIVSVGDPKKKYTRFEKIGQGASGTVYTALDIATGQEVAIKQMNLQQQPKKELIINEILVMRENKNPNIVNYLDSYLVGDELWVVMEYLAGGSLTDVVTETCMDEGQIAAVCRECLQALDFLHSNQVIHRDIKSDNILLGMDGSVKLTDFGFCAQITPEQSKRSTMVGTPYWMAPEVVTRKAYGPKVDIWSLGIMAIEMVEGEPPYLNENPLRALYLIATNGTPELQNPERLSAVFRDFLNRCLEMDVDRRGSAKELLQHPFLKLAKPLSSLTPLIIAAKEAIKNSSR
Chain of Dual specificity mitogen-activated protein kinase kinase 1 (Homo sapiens) (Q02750 whole entry): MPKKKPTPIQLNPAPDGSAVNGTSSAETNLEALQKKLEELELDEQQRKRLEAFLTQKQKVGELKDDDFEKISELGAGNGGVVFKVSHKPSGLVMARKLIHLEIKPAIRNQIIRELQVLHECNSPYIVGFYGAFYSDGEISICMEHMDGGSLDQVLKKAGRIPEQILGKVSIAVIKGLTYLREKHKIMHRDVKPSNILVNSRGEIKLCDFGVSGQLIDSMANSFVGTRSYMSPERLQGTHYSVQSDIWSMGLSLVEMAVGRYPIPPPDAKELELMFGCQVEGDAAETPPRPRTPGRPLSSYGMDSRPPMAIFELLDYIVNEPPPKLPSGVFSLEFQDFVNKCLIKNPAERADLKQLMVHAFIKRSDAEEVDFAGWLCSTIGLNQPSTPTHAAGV
Chain of Serine/threonine-protein kinase PAK 1 (Homo sapiens) (Q13153 whole entry): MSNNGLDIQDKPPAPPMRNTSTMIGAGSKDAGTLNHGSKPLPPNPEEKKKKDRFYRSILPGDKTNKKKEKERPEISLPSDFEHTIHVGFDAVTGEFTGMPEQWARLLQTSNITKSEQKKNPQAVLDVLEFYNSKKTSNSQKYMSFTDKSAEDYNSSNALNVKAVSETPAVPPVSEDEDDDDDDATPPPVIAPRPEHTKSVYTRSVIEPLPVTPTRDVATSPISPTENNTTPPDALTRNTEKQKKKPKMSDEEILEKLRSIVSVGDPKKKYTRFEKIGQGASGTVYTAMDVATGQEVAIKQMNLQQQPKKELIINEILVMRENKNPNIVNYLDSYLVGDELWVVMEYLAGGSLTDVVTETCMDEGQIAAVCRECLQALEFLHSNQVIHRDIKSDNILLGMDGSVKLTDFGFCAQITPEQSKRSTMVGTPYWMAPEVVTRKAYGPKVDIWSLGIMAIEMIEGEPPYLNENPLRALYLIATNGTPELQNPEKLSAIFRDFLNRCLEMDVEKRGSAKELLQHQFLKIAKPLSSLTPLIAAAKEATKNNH
Chain of Serine/threonine-protein kinase PAK 2 (Homo sapiens) (Q13177 whole entry): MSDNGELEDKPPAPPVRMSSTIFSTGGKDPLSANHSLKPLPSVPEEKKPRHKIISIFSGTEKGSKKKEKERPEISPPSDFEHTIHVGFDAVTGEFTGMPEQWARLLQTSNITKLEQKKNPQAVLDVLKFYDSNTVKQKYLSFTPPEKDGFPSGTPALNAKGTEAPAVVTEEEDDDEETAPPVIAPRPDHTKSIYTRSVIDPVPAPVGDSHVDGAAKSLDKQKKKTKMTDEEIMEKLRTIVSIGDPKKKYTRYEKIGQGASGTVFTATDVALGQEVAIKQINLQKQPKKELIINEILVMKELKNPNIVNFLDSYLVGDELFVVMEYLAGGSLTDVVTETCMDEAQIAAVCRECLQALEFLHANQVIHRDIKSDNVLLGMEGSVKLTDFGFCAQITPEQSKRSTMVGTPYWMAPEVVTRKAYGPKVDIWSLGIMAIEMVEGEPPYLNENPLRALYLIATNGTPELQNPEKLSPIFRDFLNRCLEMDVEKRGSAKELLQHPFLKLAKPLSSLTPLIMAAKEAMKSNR

| Structure (SMILES) | inhibition [1] | inhibition [2] | inhibition [3] | inhibition [4] | inhibition [5] | inhibition [6] | inhibition [7] | inhibition [8] | inhibition [9] | inhibition [10] | inhibition [11] | inhibition [12] | inhibition [13] | inhibition [14] | inhibition [15] | inhibition [16] | inhibition [17] | inhibition [18] | inhibition [19] | inhibition [20] |
| --- | --- | --- | --- | --- | --- | --- | --- | --- | --- | --- | --- | --- | --- | --- | --- | --- | --- | --- | --- | --- |
| COc1ccc(-c2cc3c(N)ncnc3o2)cc1 | 9.41% | -0.07% | 1.35% | 1.42% | 6.5% | -2% | -0.96% | -3.02% | -0.72% | 1.44% | 0.97% | -2.64% | -0.27% | -2.02% | -0.84% | -1.87% | -1.01% | -1.3% | -1.65% | -8.16% |
| CCNC(=O)O[C@H]1CN[C@H](C#Cc2cc3ncnc(Nc4ccc(OCc5cccc(F)c5)c(Cl)c4)c3s2)C1 | 5.98% | 2.35% | 1.8% | 4.31% | 5.58% | 5.6% | 5.6% | 6.17% | 5.21% | -1.55% | -0.79% | 1.87% | 8.64% | 1.21% | 1.91% | 3.71% | 3.15% | 5.88% | 2.54% | 8.13% |
| COc1ccc(-c2nn3ncccc3c2-c2ccnc(Nc3ccc4c(c3)OCCO4)n2)cc1 | 9.82% | 0.5% | 1.59% | 3.01% | 7.26% | -0.55% | 1.99% | -0.94% | -0.28% | 0.86% | 0.26% | 3.86% | -2.26% | -0.29% | 0.11% | 1.09% | 1.51% | -2.13% | -5% | 1.12% |
| CCn1c(-c2nonc2N)nc2c(C#CC(C)(C)O)nc(OC[C@H](N)c3ccccc3)cc21 | 35.1% | 2.26% | 4.39% | 6.18% | 21.1% | 7.92% | 42.7% | 9.64% | 42.4% | -0.06% | 28.1% | 1.29% | 3.91% | 1.1% | 10.9% | 2.18% | 4.83% | 37.3% | 70.9% | 49.4% |
| Cc1cccc2c1NC(=O)/C2=N\Nc1ccc(S(N)(=O)=O)cc1 | 48.9% | 2.57% | 1.95% | 7.44% | 34.6% | 6.81% | 24.4% | 7.49% | 15.2% | -2.65% | -4.46% | 7.85% | 5.96% | 2.44% | 1.43% | 3.43% | 3.88% | 11.2% | 2.81% | 3.7% |
| CC(=O)Nc1cccc(C#Cc2cncnc2Nc2ccc(OCc3cccc(F)c3)c(Cl)c2)c1 | 2.59% | 2.07% | 3.13% | 2.21% | 3.87% | 3.97% | 5.79% | 4.97% | 2.1% | 1.4% | -0.92% | 3.48% | 6.05% | 2.19% | 1.41% | 2.92% | 3.79% | -5.54% | 1.62% | 2.97% |
| CCc1nn2ncccc2c1-c1ccnc(NC2CC2)n1 | 5.59% | 2.65% | 2.39% | 3.11% | 3.73% | 1.74% | 3.6% | 1.75% | 5.22% | -1.35% | 1.56% | 3.36% | 4.68% | 1.85% | 1.62% | 3.09% | 3.37% | -2.62% | 0.37% | -9.47% |
| CCOc1ccc2c(-c3ccnc(Nc4cccc(C(F)(F)F)c4)n3)cnn2n1 | 4.83% | 2.29% | 0.44% | 3.9% | 7.19% | 3.72% | 3.98% | 5.61% | 6.48% | 0.02% | 0.13% | 4.57% | 3.75% | -0.07% | -0.6% | 3.17% | 2.39% | 0.65% | -0.74% | -3.86% |
| CC(C)(CO)CNC(=O)c1ccc2c(c1)/C(=N/Nc1ccc(S(N)(=O)=O)cc1)C(=O)N2 | 18.8% | 6.31% | 43.1% | 1.9% | 13.1% | 40.7% | 80.2% | 31.6% | 77.1% | 0.44% | 7.27% | 3.17% | 3.48% | -1.4% | -0.42% | -1.02% | 0.96% | -0.42% | 0.12% | 2.03% |
| COc1cc(/C=N/Nc2ncnc3[nH]ncc23)ccc1O | 38.5% | 3.54% | 3.75% | 6.75% | 25.1% | 6.37% | 19.5% | 5.9% | 15.1% | -1.06% | 5.4% | 1.82% | 6.64% | 2.22% | 1.35% | 4.08% | 4.44% | 10.5% | 11.8% | -5.57% |
| Fc1cccc(COc2ccc(Nc3ncnc4sc(-c5ccco5)cc34)cc2Cl)c1 | 6.92% | 5.47% | 3.29% | 6.46% | 7.36% | 4.94% | 8.32% | 6.61% | 8.59% | -1.76% | 3.25% | 5.72% | 4.19% | 1.79% | 1.67% | 5.17% | 3.75% | 2.39% | 4.77% | 1.93% |
| COc1cc2c(cc1Nc1nc(Nc3ccsc3C(N)=O)c3cc[nH]c3n1)N(C(=O)CN(C)C)CCC2(C)C | 14.8% | 6.86% | 12.3% | 11.4% | 15.3% | 15.6% | 47.7% | 12.3% | 22.1% | 3.1% | 0.56% | 8.7% | 7.09% | 2.44% | 3.48% | 5.68% | 5.85% | -2.38% | -3.07% | -6.17% |
| CN1CCC(n2cnc(-c3ccc(F)cc3)c2-c2ccnc(Nc3ccccc3)n2)CC1 | 41.2% | 3.25% | 4.26% | 8.59% | 41.2% | 3.25% | 6.2% | 1.1% | 3.6% | 0.76% | 5.17% | 1.24% | 4.02% | 0.86% | -0.38% | 2.18% | 2.38% | -3.93% | 4.44% | -9.85% |
